Structures are written as SMILES. Among all 350,000 compounds or so, about 6,000 (1.7%) were called active. Roughly 5% stayed inconclusive and do not appear here. The entries come from a sample that favours actives as a whole. Values without a mark were called inactive. Cut-off read from the data, not from the text of the source: active = CPE inhibition above about 20% (passing the limit was not always enough); inconclusive = no clear call, values can overlap the other calls; tested in BHK-21 cells.

A short description of the experiment: protection of cells from dengue 2 killing – plate reader, single concentration, primary screen (AID 651640).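 Note: 0% = median of neutral control wells and 100% = median of positive control wells.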 The conditions noted are these: DENV2-infected cells, cytopathic effect rescue, at 9.99 µM, stronger effect = higher value.
Take `CNC[C@@H]1OCCCC[C@H](C)Oc2ccc(NC(=O)Nc3ccc(OC)cc3)cc2C(=O)N([C@H](C)CO)C[C@@H]1C`: the CPE inhibition is 7.49%.

With `C[C@@H]1CN([C@H](C)CO)C(=O)c2cc(NS(=O)(=O)c3cccs3)ccc2O[C@@H](C)CCCCO[C@@H]1CN(C)S(=O)(=O)c1cccs1`, the CPE inhibition was -4.08%. For `CNC[C@H]1Oc2cc(C#CC3CCCC3)ccc2S(=O)(=O)N([C@H](C)CO)C[C@@H]1C` the value was 49.1% (active). On to `CCCNC(=O)[C@H]1[C@H](CO)[C@H]2Cn3c(cccc3=O)[C@H]2N1Cc1ccccc1Cl`, for which the CPE inhibition is 140% (active). Under `Cc1cccc(NC(=O)COC(=O)CCc2ccccc2)c1C` stands 0.193%; under `C[C@H]1CN([C@@H](C)CO)C(=O)c2cccc(NS(=O)(=O)c3ccc(Cl)cc3)c2O[C@H]1CN(C)S(=O)(=O)c1ccc(Cl)cc1`, -6.39%; under `CO[C@@H]1CN(C)C(=O)c2cc(NC(=O)C3CC3)ccc2OC[C@@H](C)N(Cc2ccc(F)cc2)C[C@@H]1C`, 3.49%. For `CCOC(=O)[C@]12CCCC=C1N(Cc1ccc3c(c1)OCO3)C(=O)[C@H](CC(=O)N1CCN(C(=O)c3ccco3)CC1)C2` the value was -2.94%; for `C[C@@H]1CN([C@H](C)CO)C(=O)c2cc(C3=CCCCC3)cnc2O[C@@H]1CN(C)C(=O)c1ccc2c(c1)OCO2`, -7.8%; for `CCN1CCN(CC(=O)c2cc(OC)c(OC)c(OC)c2)CC1`, -1.76%.

As for `COCC(=O)Nc1ccc2c(c1)[C@@H]1C[C@H](CC(=O)NCc3ccc(Cl)cc3)O[C@H](CO)[C@@H]1O2`, the CPE inhibition was 2.48%. In the case of `CO[C@H]1CN(C)C(=O)c2ccc(NC(=O)C3CCOCC3)cc2OC[C@H](C)NC[C@H]1C`, the CPE inhibition was -0.477%. Under `Cc1ccc(S(=O)(=O)N(C)C[C@H]2OCCCC[C@@H](C)Oc3ccc(NC(=O)NC4CCCCC4)cc3C(=O)N([C@H](C)CO)C[C@@H]2C)cc1` stands 0.877%.

In the case of `Cc1ccc(S(=O)(=O)N[C@H]2CC[C@H](CC(=O)NCc3ccccc3F)O[C@@H]2CO)cc1`, the CPE inhibition is 23.7% (active). Under `COc1ccccc1NC(=O)N1C[C@@H]2[C@H](c3ccccc31)[C@H](CO)N2CC1CCOCC1` stands 16.7%; under `CN1c2ccc(Br)cc2[C@@H]2[C@@H](CCN2C(=O)Cc2ccccc2)[C@@H]1CO`, 0.742%; under `COc1ccc(-n2nc3c(c2NC(=O)Cc2cccc(C)c2)CS(=O)C3)cc1` (stereo not given), 99.5% (active). In the case of `C[C@H](CO)N1C[C@H](C)[C@H](CN(C)S(=O)(=O)c2cn(C)cn2)Oc2ccc(N(C)C)cc2C1=O`, the CPE inhibition is 6.45%.

In the case of `CCC(=O)N1CC2(C1)[C@H](c1ccccc1)[C@@H](CO)N2C(=O)c1ccccc1`, the CPE inhibition was -0.875%. For `CCOC(=O)N1CCN(Cc2nc3cc(NC(C)=O)ccc3n2C)CC1` the value was -3.68%; for `Cc1cc(C)n2c(NCc3ccccc3)c(CC(C)C)nc2n1`, -7.45%. Under `C[C@@H]1CCCCO[C@@H](CN(C)Cc2ccc(C(=O)O)cc2)[C@H](C)CN([C@@H](C)CO)C(=O)c2cc(NC(=O)Nc3ccc(C(F)(F)F)cc3)ccc2O1` stands 17.1%; under `O=C(C[C@@H]1CC[C@@H]2[C@H](COC[C@H](O)CN2Cc2ccc(F)cc2)O1)NCc1ccncn1`, 19.2%; under `O=C(O)c1ccccc1-c1cccc2nncn12`, -0.993%. In the case of `Cc1noc(C)c1S(=O)(=O)Nc1ccc2c(c1)CC(=O)N([C@@H](C)CO)C[C@@H](C)[C@@H](CN(C)C(=O)Nc1ccc(C(F)(F)F)cc1)O2`, the CPE inhibition is 46.5% (active). Consider `CO[C@H]1CN(C)C(=O)c2ccc(NC(C)=O)cc2OC[C@@H](C)N(C(=O)c2ccccn2)C[C@@H]1C`, for which the CPE inhibition is -11.8%. `COc1ccc(S(=O)(=O)Nc2cccc3c2O[C@H](CN(C)C(=O)NC(C)C)[C@H](C)CN([C@H](C)CO)C3=O)cc1`: the CPE inhibition was -8.19%. Under `COC(=O)[C@]12CCCCC=C1N(Cc1cccc3ccccc13)C(=O)[C@H](CC(=O)N1CCOCC1)C2` stands 99.4% (active); under `COc1ccc(/C(C)=N/NC(=O)CCC(=O)Nc2ccc(Cl)cc2Cl)c(OC)c1`, -1.9%; under `COc1ccc(NC(=O)N(C)C[C@@H]2Oc3ccc(NS(=O)(=O)c4ccc(OC)cc4)cc3CC(=O)N([C@H](C)CO)C[C@H]2C)cc1`, 11.3%. Consider `COc1ccc2sc(-c3ccccc3OC)c(-c3ccc(OCCN4CCCC4)cc3)c2c1`, for which the CPE inhibition is -8.2%.

`COc1cccc(-c2ccc3c(c2)O[C@H](CN(C)C(=O)c2ccccc2F)[C@@H](C)CN([C@@H](C)CO)S3(=O)=O)c1`: the CPE inhibition is -3.52%.

Consider `Cc1ccccc1NC(=O)Cc1nc(COC(=O)C(C)(C)Oc2ccc(Cl)cc2)cs1`, for which the CPE inhibition was 45.3% (active). For `COCC#Cc1cnc2c(c1)C(=O)N([C@@H](C)CO)C[C@@H](C)[C@@H](CN(C)C(=O)Nc1ccccc1OC)O2`, the CPE inhibition is 8.53%. For the compound `C[C@@H]1CCCCO[C@@H](CN(C)S(=O)(=O)c2ccccc2)[C@@H](C)CN([C@@H](C)CO)C(=O)c2cc(NS(=O)(=O)c3cn(C)cn3)ccc2O1`, the CPE inhibition was -3.06%. With `O=C(NC1CCCC1)[C@H]1[C@H](CO)[C@H]2Cn3c(cccc3=O)[C@H]2N1C(=O)NC1CCCC1`, the CPE inhibition is 1.25%. Turning to `Cc1ccc(CN2CCCOCCS2(=O)=O)cc1`, the CPE inhibition was 40.2% (active). For `C[C@H]1CN([C@@H](C)CO)C(=O)Cc2cc(NC(=O)Nc3ccc(F)cc3)ccc2O[C@H]1CN(C)S(=O)(=O)c1ccccc1` the value was 1.86%; for `CCO[C@H]1OC(C(=O)Nc2ccccc2)=C[C@@H](C2CC2)[C@@H]1CCCO`, -12.3%.

Consider `CO[C@@H]1CN(C)C(=O)c2cc(NS(=O)(=O)c3ccc(Cl)cc3)ccc2OC[C@H](C)NC[C@@H]1C`, for which the CPE inhibition was -4.08%.

As to `C[C@@H]1CN([C@@H](C)CO)C(=O)c2cc(NC(=O)Cc3ccccc3)ccc2O[C@@H]1CN(C)CC1CCCCC1`, the CPE inhibition is 2.75%. Turning to `C[C@@H]1CCCCO[C@H](CN(C)S(=O)(=O)c2cccs2)[C@@H](C)CN([C@@H](C)CO)C(=O)c2cc(NC(=O)Nc3ccc4c(c3)OCO4)ccc2O1`, the CPE inhibition is 2.44%. With `COc1ccc(C#Cc2cnc3c(c2)C(=O)N([C@@H](C)CO)C[C@H](C)[C@@H](CN(C)C(C)=O)O3)cc1`, the CPE inhibition was 2.83%.

For `CCCCNc1c(-c2ccc(OC)c(Sc3ccc(OC)cc3)c2)nc2ccc(Cl)cn12`, the CPE inhibition was 30.7% (active).

As to `C[C@@H]1CCCCO[C@@H](CN(C)C(=O)Nc2ccc(C(F)(F)F)cc2)[C@H](C)CN([C@H](C)CO)C(=O)c2cc(NC(=O)c3ccccc3)ccc2O1`, the CPE inhibition was 4.25%. `CCCC(=O)N1CC2(C1)CN(C(=O)COC)[C@@H](CO)c1c2c2ccc(OC)cc2n1C`: the CPE inhibition was 10.6%.

As to `O=C(O)/C=C/c1ccc(OCCCF)cc1`, the CPE inhibition is -4.88%. Turning to `CCNC[C@@H]1[C@@H](c2ccccc2)[C@@H](CO)N1C(=O)Cc1ccccn1`, the CPE inhibition was -0.972%. Under `Cc1ccc(-c2ccc(CN3C(C(C)C)C(=O)N(Cc4cn(CCC5OCCCO5)nn4)CCS3(=O)=O)cc2)cc1` (stereo not given) stands 102% (active); under `C[C@@H]1CCCCO[C@H](CN(C)C(=O)Nc2cccc3ccccc23)[C@@H](C)CN([C@@H](C)CO)C(=O)c2cc(NC(=O)Nc3ccc(F)cc3)ccc2O1`, 32.7% (active); under `Cc1cccc(S(=O)(=O)N2CC[C@@H]3[C@H]2c2cc(C#Cc4ccc(F)cc4)ccc2N[C@@H]3CO)c1`, 65.6% (active). Under `COc1ccc(S(=O)(=O)N(C)C[C@@H]2OCCCC[C@H](C)Oc3ccc(NC(=O)NC4CCCCC4)cc3C(=O)N([C@H](C)CO)C[C@H]2C)cc1` stands -9.88%; under `COc1ccc(-c2ccccc2[C@H]2[C@@H](C#N)N(C(=O)C3CCC3)[C@@H]2CO)cc1`, 3.73%; under `C[C@@H]1CCCCO[C@@H](CN(C)C(=O)Cc2ccccc2)[C@@H](C)CN([C@@H](C)CO)C(=O)c2cc(NC(=O)c3ccccc3)ccc2O1`, -1.37%. For `COc1ccccc1C(=O)NCCC(=O)NCC(c1ccco1)N1CCCCC1` (stereo not given) the value was -2.74%. Consider `C[C@@H]1CN([C@@H](C)CO)C(=O)c2cccc(NS(=O)(=O)c3cccs3)c2O[C@H]1CN(C)Cc1ccncc1`, for which the CPE inhibition is -4.19%. For `O=C(c1cccnc1)N(c1cc2sc(=O)oc2c2ccccc12)S(=O)(=O)c1ccccc1`, the CPE inhibition is -6.54%. For `CC(=O)N1[C@H](CO)[C@@H](c2ccccc2)[C@@H]1CN(CC(C)C)C(=O)c1ccccn1`, the CPE inhibition is -9.41%.

With `CC=Cc1ccc2n(c1=O)C[C@@H]1[C@@H](CO)[C@H](C(=O)NC3CCCC3)[C@H]2N1C(=O)c1cnccn1` (mixture of isomers), the CPE inhibition was 2.52%.

For the compound `C=CCn1c(-c2ccccc2OCC)n[nH]c1=S`, the CPE inhibition was -1.21%.

For `O=C(Nc1ccccc1)N[C@@H]1CC[C@H](CCNS(=O)(=O)c2ccccc2F)O[C@@H]1CO`, the CPE inhibition was -0.044%.

Take `C[C@@H]1CN([C@@H](C)CO)C(=O)c2cc(/C=C/c3ccccc3)cnc2O[C@H]1CN(C)C(=O)Nc1ccc(C(F)(F)F)cc1`: the CPE inhibition was 22.8% (active).

Turning to `COc1ccc(NC(=O)N(C)C[C@@H]2Oc3ccc(NC(=O)CCC(F)(F)F)cc3C(=O)N([C@@H](C)CO)C[C@H]2C)cc1`, the CPE inhibition is -3.47%.

With `COc1cccc(NC(=O)CN(C)CC(=O)Nc2ccc3c(c2)CCC3)c1`, the CPE inhibition is 4.15%. On to `CCN(CC)S(=O)(=O)c1ccc(C)c(NC(=O)COc2ccc(Br)cc2Cl)c1`, for which the CPE inhibition was 52.1% (active).

As for `Cc1ccc([C@@H]2CC=C(C(=O)O)[C@H](c3cccc(Cl)c3)N2S(=O)(=O)c2ccc(C)cc2)cc1`, the CPE inhibition is 42.3% (active). As to `COc1cc2c(cc1OC)CN(CC(=O)Nc1ccc(F)cc1)CC2`, the CPE inhibition is -5.5%.

Take `C[C@@H](NC(=O)C[C@@H]1CC[C@@H]2[C@H](COC[C@@H](O)CN2C(=O)Nc2cccc(F)c2)O1)c1ccccc1`: the CPE inhibition was 24.3% (active). On to `CN1CCN(C(=O)c2cc3c(c(-c4cccc(-c5ccc(C(=O)N(C)C)cc5)c4)n2)[C@@H](CCO)N([S@](=O)C(C)(C)C)C3)CC1`, for which the CPE inhibition was 1.85%.

For `C[C@@H]1CN([C@@H](C)CO)C(=O)c2cc(-c3ccccc3F)cnc2O[C@H]1CN(C)C(=O)C1CC1`, the CPE inhibition was -2.29%. Under `COc1ccc(-c2ccc([C@@H]3[C@@H](C#N)N(C(=O)C4CCC4)[C@@H]3CO)cc2)cc1` stands -14%. Consider `Cc1ccc(C(=O)Oc2ccc(C(=S)N3CCOCC3)cc2)cc1`, for which the CPE inhibition was 12.3%.

Regarding `N#C[C@H]1[C@@H](c2ccccc2-c2ccccc2F)[C@@H](CO)N1C(=O)C1CCC1`, the CPE inhibition was -1.39%.

With `C[C@H]1COC(=O)[C@H](CC(=O)OC(C)(C)C)C/C=C\C[C@@H](CC(=O)N[C@H](CO)Cc2ccccc2)C(=O)N1`, the CPE inhibition is 15.2%.

Consider `COCC(=O)N(C)C[C@@H]1Oc2ncc(C#C[C@H](C)O)cc2C(=O)N([C@@H](C)CO)C[C@@H]1C`, for which the CPE inhibition is -2.59%.
